# Screening data: PubChem, National Center for Advancing Translational Sciences (NCATS)
# In the library only some 3.4% were active in any assay of this set; here they are far more common.
# NPSR antag: qHTS Assay for Antagonists of the Neuropeptide S Receptor: cAMP Signal Transduction; Q6W5P4; CHO-NPSR cells, cAMP TR-FRET, antagonist mode; Potency, µM (doses to about 38.3 µM), for inactives: at the top dose activity change, negative = inhibition, hits mostly inhibitors; 1% of 220,000 active; AID 1461, 2008; note: potency is the fitted concentration of half-maximal effect; % is set by controls: 0 for no effect and ±100 for the full control effect; nearly all actives have a fitted effect of over 50% in size
# Target sequence (Q6W5P4 whole entry, looked up): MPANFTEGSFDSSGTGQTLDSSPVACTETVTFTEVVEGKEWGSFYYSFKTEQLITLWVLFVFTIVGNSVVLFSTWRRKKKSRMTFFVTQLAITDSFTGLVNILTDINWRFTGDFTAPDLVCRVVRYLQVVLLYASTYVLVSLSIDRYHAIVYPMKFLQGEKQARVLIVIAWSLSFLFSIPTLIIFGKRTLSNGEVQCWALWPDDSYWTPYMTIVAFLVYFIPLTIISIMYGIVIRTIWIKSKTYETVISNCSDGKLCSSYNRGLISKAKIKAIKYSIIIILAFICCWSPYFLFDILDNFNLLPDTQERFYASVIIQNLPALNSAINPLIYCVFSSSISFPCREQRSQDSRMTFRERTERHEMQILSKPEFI
# PNC inhibitor: High Content Assay for Compounds that inhibit the Assembly of the Perinucleolar Compartment | PC3M PTB-GFP, PNC prevalence imaging, 16 h; stronger effect = lower value | activity change (PNC), negative = inhibition, % at 10 µM | 3.1% of 140,000 active;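 active = readout at or below -70, meaning at least 70% loss of cells showing the perinucleolar compartment, a nuclear body marking cancer cells; inconclusive = readout between -30 and a set limit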;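 note: plate controls were DMSO wells for no effect and camptothecin positive control wells for full effect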
#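 PC3M cells stably expressing PTB-GFP, 750–1000 cells/well, treated 16 h at 37 °C with compound (23 nl of library stock), in duplicate. After paraformaldehyde fixation and Hoechst stain, imaged at 20x; PNC prevalence scored by image analysis.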
# HTT ATP protect: qHTS Multiplex Assay to Identify Dual Action Probes in a Cell Model of Huntington: Cytoprotection (ATP); PC12 HTT-Q103 induced, cytoprotection, ATP luminescence, 40 h; Potency, µM (highest dose often 56.4 µM), without a hit: cytoprotection (ATP increase), most hits filed as activators; 0.14% of 230,000 active; AID 1471, 2008; note: potency is the fitted concentration of half-maximal effect; % of control where 0% means no effect; nearly all actives have a fitted effect of over 45% in size
#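 PC12 cells stably carrying ecdysone-inducible Htt exon 1 (Q103)–GFP were induced with 100 nM tebufenozide (final) alongside library compounds in a dose series. Cytoprotection was scored as retained ATP by ATPlite luminescence.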
# IMPase inh: qHTS Assay for Identifying the Cell-Membrane Permeable IMPase Inhibitors. CHO-M1 cells, IP1 accumulation, HTRF TR-FRET ratio. inhibition (IP1 accumulation), % at 46.1 µM. 120,000 tested, under 10 active. Inositol monophosphatase 1 (Rattus norvegicus), P97697; active = well fitted curve in the direction sought with a large enough effect in the signal ratio, not every such curve was filed as active; inconclusive = small, poorly fitted or top-dose-only effect, or a change in a side signal; inactive = no such curve, though single readings can be large or run the other way; the % refers to the signal ratio;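 note: cells stimulated with carbachol in lithium chloride buffer; plate controls were DMSO basal wells for no effect and reference inhibitor wells for full effect; higher means more IMPase inhibition seen as more IP1 and lower FRET ratio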
# Target sequence (P97697 whole entry, looked up): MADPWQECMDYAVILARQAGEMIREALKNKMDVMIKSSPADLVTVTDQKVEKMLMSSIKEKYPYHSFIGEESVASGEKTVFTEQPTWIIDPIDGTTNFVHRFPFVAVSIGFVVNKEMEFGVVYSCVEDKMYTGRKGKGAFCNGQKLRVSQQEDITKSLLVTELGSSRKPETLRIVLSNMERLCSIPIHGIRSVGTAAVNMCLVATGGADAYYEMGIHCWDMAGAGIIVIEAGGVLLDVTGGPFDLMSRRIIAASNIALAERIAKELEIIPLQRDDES
#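 Seeded CHO-M1 cells were dosed with compound at up to 46 uM, stimulated with carbachol for 30 min, then lysed in IP-One detection reagents. Higher IP1 lowers the TR-FRET signal.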
# HTT aggregate: qHTS Multiplex Assay to Identify Dual Action Probes in a Cell Model of Huntington: Aggregate Formation (GFP); 1.1% of 220,000 active; PC12 HttQ103-GFP aggregates, Acumen cytometry, 40 h; Potency, µM (doses to about 46.1 µM), for inactives: at the highest dose activity change, negative = inhibition, most hits filed as inhibitors; note: potency is the fitted concentration of half-maximal effect; % is set by controls: 0 for no effect and ±100 for the full control effect; nearly all actives have a fitted effect of over 60% in size
#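 Using laser scanning cytometry, GFP-positive aggregates were counted after lysis of PC12 cells induced with 100 nM tebufenozide to express HTT exon 1 Q103–GFP. Compounds were tested in titration.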
# IMPase Li inh: qHTS Assay for Identifying the Cell-Membrane Permeable IMPase Inhibitors: Potentiation with Lithium; 0.35% of 210,000 active; Potency, µM (titrated, usually from 59.4 µM), inactives show at the top dose activity, negative = IMPase inhibition, usual class: inhibitors; AID 1457, 2008; CHO-M1 cells, IP1 TR-FRET (IP-One), carbachol + lithium;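 note: IP1 builds up when IMPase is blocked and the TR-FRET signal falls; potency is the fitted concentration of half-maximal effect; plate controls were basal vehicle for no effect and high inhibitor control for full effect; nearly all actives have a fitted effect of over 50% in size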
#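 CHO cells stably expressing M1 receptor (2000/well) were cultured 16–30 h, then exposed to compounds with a small lithium addition for 30 min at 37C. IP1 was measured by TR-FRET competition; AC50 from Hill fits.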
# * = called active by the depositor; ? = inconclusive; . = no result given; [ ] = another dose, or the depositor's remark. Unless noted, calls come from the whole dose curve; as a rule, active = well fitted curve in the direction sought with a large enough effect; inconclusive = small, poorly fitted or top-dose-only effect, or another doubt; inactive = no such curve, though single readings can be large; an effect the other way counts as inactive or inconclusive.
SMILES,NPSR antag,PNC inhibitor,HTT ATP protect,IMPase inh,HTT aggregate,IMPase Li inh
O=C(O)CNC(=O)c1ccc([N+](=O)[O-])cc1,.,.,-19%,.,.,17%
O=C(Nc1nnc(CSCc2ccc(F)cc2)s1)c1ccc([N+](=O)[O-])cc1,10%,-96*,-11%[10 µM],.,-14%,-4%
CO[C@@H]1COC(=O)C/C=C\[C@@H](C)[C@H](OC)COC(=O)[C@H](COCc2ccccc2)NC(=O)C/C=C\[C@H]1C,.,.,3.2µM*,.,.,.
CC(C)(C(O)c1ccc([N+](=O)[O-])cc1)[N+](=O)[O-] (stereo not drawn),.,.,0%,.,.,15%
COc1ccc(NC(=O)C2(c3ccc(NC(=O)c4ccc(OC)cc4)cc3)CCCC2)cc1,-15%[46.1 µM],18,3%[10 µM],-2,21%,.
COc1ccc(NC(=O)/C(Cl)=C(/Cl)S(=O)(=O)Cc2ccc(C)cc2)cn1,4µM*,17,-152%,10,-1%[9.22 µM],3%[38.3 µM]
Cc1ccc(C)c(NS(=O)(=O)c2cc(C(N)=O)ccc2C)c1,-11%[46.1 µM],-81*,0%,-2,-12%,7%[38.3 µM]
CC(=O)c1ccc(N2CCN(C(=S)Nc3ccc(Oc4ccccc4)cc3)CC2)cc1,-19%,.,-54%,.,13µM*,22%
CC(=O)OC1C=C[C@]2(C)C(CC(OC(C)=O)[C@@]3(C)C4=CC(=O)OC(c5ccoc5)[C@]4(C)CCC23)C1(C)C (stereo partly drawn),.,.,-46%,.,.,9%
Cc1ccccc1NC(=O)CSc1nc(N)c(C#N)c(-c2cccs2)c1C#N,?,?,18%[0.074 µM],?,1%,5µM*
O=C(Cn1cc(C(=O)c2cccs2)c2ccccc21)Nc1ccc(Br)cc1,.,.,.,-3,.,.
CCOC(=O)c1sc(NC(=O)Nc2ccc(Cl)cc2)cc1C,?,30,-6%[10 µM],2,22µM*,21%
CC(C)C(=O)NCCSc1c[nH]c2ccccc12,-5%[46.1 µM],32,-9%[10 µM],8,11%,24%[38.3 µM]
COc1cccc(NC(=S)N(Cc2cccc(Br)c2)CC2CCC(C(=O)O)CC2)c1 (stereo not drawn),-44%,.,-19%,.,11%,-1%
CC(=O)c1ccc(NC(=O)CSc2nnc(Cn3cnc4ccccc43)o2)cc1,-9%,.,2%[10 µM],.,-2%[9.22 µM],14%
CCOC(=O)c1sc(NC(=O)CSc2nnnn2-c2ccc(C)cc2C)nc1C,-15%[46.1 µM],-25,-18%,8,-6%,10µM*
CC(NC(=O)CC(O)(C(F)(F)F)C(F)(F)F)c1ccccc1 (stereo not drawn),-1%[46.1 µM],-88*,-4%,-20,-8%,21%[38.3 µM]
CCc1ccc(-c2nc(NC(=O)c3ccc(OCC(=O)Nc4ccc(F)cc4)c(OC)c3)sc2C)cc1,6.3µM*,?,-14%[10 µM],?,8%,7.9µM*
CC(=O)[C@H]([C@@H](c1ccccc1)N1CCOCC1)N1CCOCC1,.,.,3%[10 µM],.,.,.
Cc1nc(NCCc2ccccc2)c2oc3ccccc3c2n1,-19%[46.1 µM],-4,-44%,15,7.9µM*,47%[38.3 µM]
O=C(Nc1cccc(F)c1)N1CCCC(CNS(=O)(=O)Cc2ccccc2)C1 (stereo not drawn),-2%,.,-14%[10 µM],.,-10%[9.22 µM],-1%
O=S(=O)(Nc1cccc2cccnc12)c1ccc(S(=O)(=O)N2CCCC2)cc1,?,32,0%[10 µM],13,0.79µM*,9%[38.3 µM]
O=C(Cn1ncc(Cl)c(Cl)c1=O)N1CCN(S(=O)(=O)c2ccc3ccccc3c2)CC1,13µM*,-16,7%[10 µM],6,27%[9.22 µM],.
CN1CCN(C2=CC3=CC(=C(C#N)C#N)CCC3CC2)CC1 (stereo not drawn),-48%,.,-12%,.,0.32µM*,64%
C=C1CC23C[C@H]4[C@@H]5[C@@]6(C)C[C@H](OC(=O)c7ccccc7)[C@@H](OC(C)=O)[C@]57[C@@H]2[C@@H](OC(C)=O)[C@H]1[C@@H](O)[C@H]3[C@H]7N4C6,.,.,5%[40.3 µM],5[20.6 µM],.,0%
SMILES,NPSR antag,PNC inhibitor,HTT ATP protect,IMPase inh,HTT aggregate,IMPase Li inh
COc1cccc(-c2cc(=O)c3ccc(OC)cc3o2)c1,.,.,.,.,.,4%
O=C1OC(=O)c2cc([N+](=O)[O-])ccc21,.,.,-11%,.,.,-13%
O=C(/C=C\Nc1ccc(Br)cc1)c1cccnc1,-1%,?,.,.,25%,-10%
Cc1nn(CC(=O)Nc2ccc3c(c2)nc(CN2CCCC2)n3C)c(=O)c2ccccc12,4%[46.1 µM],-100*,5%[0.074 µM],-4,-1%,1%[38.3 µM]
C[C@@H]1/C(=N/O)CC2C[C@@H]1C2(C)C,.,.,.,.,.,1%
C=CCNc1ncnc2c1cnn2-c1ccc(C)cc1C,-10%[46.1 µM],6,-5%[10 µM],-2,-27%,21%[38.3 µM]
CS(=O)(=O)N(CC(=O)NCc1ccncc1)Cc1ccc(Cl)cc1,0%[46.1 µM],-24,-21%,4,0.63µM*,19%[38.3 µM]
Cc1cc(C)c2nc(SC(C)C#N)cc(C)c2c1 (stereo not drawn),-9%[46.1 µM],15,0.63µM*,-2,-16%,24%[38.3 µM]
IC(I)I,.,.,-2%,.,3%,5%
COC(=O)[C@@H]1CC[C@H](C)[C@@H](c2ccc(C)cc2)N1C(=O)c1ccc(/C=N\O[C@@H](C)CN2CCCc3nc(C)c(C)cc32)cc1,.,.,5%[10 µM],.,.,.
Cc1[nH]c2ccccc2c1SCCNC(=O)c1ccc(Br)o1,-18%[46.1 µM],?,-20%[10 µM],-2,25µM*,7%
Cc1cccc(CCn2c(=O)c3ccccc3n(Cc3cccc(F)c3)c2=O)c1,.,.,.,-2,.,.
CC(=O)N(C)c1ccc(NC(=O)c2ccccc2C(=O)O)cc1,3%[46.1 µM],-117*,-8%,-4,16%,-1%[38.3 µM]
COc1ccc(NS(=O)(=O)c2ccc3nc(COc4ccc(Cl)c(C)c4)[nH]c3c2)cc1,-8%[46.1 µM],-106*,-6%[10 µM],-2,?,.
Cc1ccc(OCC(=O)N2CCN(C(=O)c3ccncc3)CC2)cc1,-7%,.,.,.,0.028µM*,-2%
COc1ccc(-c2cccc(C3CC=CC4C3C(=O)N(Cc3ccccc3)C4c3ccc(OC)c(Cl)c3)c2)cc1 (stereo not drawn),10µM*,.,-45%[10 µM],.,?,.
CC(C)=CCC/C(C)=C/CO/N=C1/C[C@@H](O)[C@@H](O)[C@@H]2[C@@H]3C(=O)N(c4cccc(Oc5ccccc5)c4)C(=O)[C@H]3CC[C@@H]12,.,.,-1%[10 µM],.,.,.
Cc1cc(C)n(-c2nc(C)nc3c2cnn3-c2ccccc2)n1,-9%[46.1 µM],-96*,12%[10 µM],0,11%,?
CCCCN(C)S(=O)(=O)c1ccc(C(=O)Nc2nnc(CSC)o2)cc1,-8%[46.1 µM],9,-66%,-4,8.9µM*,-16%[38.3 µM]
Nc1nnc(CSCc2cccc(Br)c2)s1,5%,.,15%,.,6%[9.22 µM],11%
